Hits are enriched below; roughly 3.5% of the tested compounds scored in any of these assays.
MITF inh: blocks human microphthalmia-associated transcription factor; O75030; AlphaScreen MITF homodimerization, bead proximity signal; inhibition, % at 2.6 µM; 0.91% of 650,000 active; AID 1259374; in the data active = inhibition above about 50%
TEAD-YAP inh: TEAD-YAP interaction inhibition; HEK-TIYL cells, TEAD-Gal4/YAP UAS-luciferase luminescence; AID 1259422; 1.4% of 640,000 active; inhibition, % at 9.12 µM; in the data active = inhibition above about 32%
FBW7 activator: activators of human E3 ligase FBW7. AID 1259310. Q969H0. normalized activity (activation), % at 26.1 µM. AlphaScreen FBW7–phospho-cyclin E peptide binding, activator screen. 0.13% of 650,000 active; in the data active = normalized activity above about 1.9%;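 note: purified mutant Fbw7 with reduced substrate affinity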
Target sequence (Q969H0 whole entry, looked up): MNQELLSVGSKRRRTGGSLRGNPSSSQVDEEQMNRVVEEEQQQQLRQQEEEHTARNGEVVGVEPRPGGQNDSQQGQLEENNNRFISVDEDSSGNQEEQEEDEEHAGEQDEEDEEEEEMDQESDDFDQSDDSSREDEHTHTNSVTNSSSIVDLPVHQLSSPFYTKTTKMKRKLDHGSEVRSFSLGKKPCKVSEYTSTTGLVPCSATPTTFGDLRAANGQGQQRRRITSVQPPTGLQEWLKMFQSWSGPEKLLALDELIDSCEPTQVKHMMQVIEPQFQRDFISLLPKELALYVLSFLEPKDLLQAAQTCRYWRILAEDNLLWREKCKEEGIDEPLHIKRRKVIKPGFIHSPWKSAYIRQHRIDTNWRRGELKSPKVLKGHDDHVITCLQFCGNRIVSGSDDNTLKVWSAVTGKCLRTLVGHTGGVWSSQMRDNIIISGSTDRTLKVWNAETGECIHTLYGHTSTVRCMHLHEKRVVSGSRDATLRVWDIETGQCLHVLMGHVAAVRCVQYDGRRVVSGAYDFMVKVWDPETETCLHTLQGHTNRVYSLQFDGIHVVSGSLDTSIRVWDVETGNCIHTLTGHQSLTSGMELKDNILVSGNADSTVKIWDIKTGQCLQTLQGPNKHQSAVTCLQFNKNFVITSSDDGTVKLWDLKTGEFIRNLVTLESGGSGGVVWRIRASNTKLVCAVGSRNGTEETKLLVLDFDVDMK
GPR151 ag: activators of human GPR151. PathHunter beta-arrestin GPR151 cells, luminescence. AID 1508602. Q8TDV0. activation, % at 11.2 µM. 1% of 650,000 active; in the data active = activation above about 4.9%
Of the large screens only hits and unclear results are named; the others gave an inactive call.

O=C(NNC(=O)C1Cc2ccccc2CN1C(=O)c1ccco1)c1ccc(Cl)cc1 (configuration not stated)	none
CCOc1cc(C(=O)N2N=C(C)CC2(O)C(F)(F)F)cc(OCC)c1OCC (configuration not stated)	TEAD-YAP inh 61.4
CC(C)(C)c1ccc(Cn2cnc3sc4c(c3c2=O)CCCC4)cc1	TEAD-YAP inh 62
O=C(NC(=S)Nc1ccc(Cl)cn1)c1ccccc1I	none
Cc1cccc(N=C(NN)c2ccc3ccccc3n2)c1	TEAD-YAP inh 66
COc1ccc(Br)cc1C1C=C(c2cccs2)Nc2nnnn21 (configuration not stated)	TEAD-YAP inh 42
O=C1NC(CCC(=O)N2CCN(c3ccccc3Cl)CC2)C(=O)Nc2ccccc21 (configuration not stated)	none
CCOC(=O)c1sc2nc(CN3CCN(c4ccccc4OC)CC3)[nH]c(=O)c2c1C	none
Cc1ccc2nc(-c3ccccc3)cc(C(=O)N3CCC(C(N)=O)CC3)c2c1	none
NC(=O)c1ccc(-c2nc(NCCN3CCOCC3)c3ncn(-c4ccsc4)c3n2)cc1	TEAD-YAP inh 33
O=C(Nc1ccc(-c2cn3c(n2)SCC3)cc1)C1(c2cccs2)CCCC1	none
Cn1c(=O)[nH]c(=O)c2c1nc(NN)n2Cc1ccccc1Cl	none
CCOCCCNC1CCN(c2nc(C)c3cc(C)ccc3n2)CC1	TEAD-YAP inh 48.6
CC1Cc2ccccc2N1S(=O)(=O)c1nnc(NC(=O)c2ccccc2)s1 (configuration not stated)	none
Cc1cc(C(=O)N/N=C/c2ccc(O)c(O)c2O)c2ccccc2n1	MITF inh 82
Cc1nc2cc(NCc3nc4ccccc4n3C)ccc2n1C	TEAD-YAP inh 81
Cc1ccc(NC(=S)NC2CC2)cc1	none
CC(Oc1ccc(Br)cc1Cl)C(=O)Nc1ccncc1 (configuration not stated)	TEAD-YAP inh 48
CC(C)CN(C(=O)CCl)C1CCS(=O)(=O)C1 (configuration not stated)	TEAD-YAP inh 66
COC(=O)c1ccc(C2CC(=O)N3C(=C2C#N)SCC3(O)c2ccc(C)cc2)cc1 (configuration not stated)	TEAD-YAP inh 49
Cn1c(=O)[nH]c(=O)c2c1nc(Br)n2CC(O)COc1ccc([N+](=O)[O-])cc1 (configuration not stated)	none
COc1cc(/C=C(\C(=O)c2ccc(C)cc2)c2nc3ccccc3o2)cc(OC)c1OC	TEAD-YAP inh 69
CC(=O)c1ccc(-c2nc(-c3cccc(NS(C)(=O)=O)c3)cnc2N)cc1	none
CCCCOC(=O)C1=C(C)NC2=C(C(=O)CCC2)C1c1cccc(Cl)c1Cl (configuration not stated)	none
OC(COc1ccc(F)cc1)Cn1cnc2ccccc21 (configuration not stated)	none
O=c1cc(CNCc2cccs2)c2cc3c(cc2o1)CCC3	TEAD-YAP inh 45
CC1CCc2sc(NC(=O)c3ccc(N4C(=O)CCC4=O)cc3)c(C#N)c2C1 (configuration not stated)	none
Cc1cccc(-n2c(C)cc(/C=C3/C(=N)N4C=CSC4=NC3=O)c2C)c1C	TEAD-YAP inh 46
COc1ccc(-n2ncc3c(Nc4cc(Cl)ccc4OC)ncnc32)cc1	TEAD-YAP inh 41
N/C(=N\OC(=O)Nc1ccccc1)c1ccc(Cn2cc(C(F)(F)F)ccc2=O)cc1	none
CCc1ccc(-c2cn3nc(C)c(C)nc3n2)cc1	TEAD-YAP inh 92
Cc1c(C(=O)NCCCN2C(C)CCCC2C)sc2nc3n(c(=O)c12)CCCCC3 (configuration not stated)	none
CCc1ccc(CNC(=O)Cc2ccc(NC(=O)C3=C(C)OCCS3)cc2)cc1	TEAD-YAP inh 35.3
COc1c(C)c2c(c(O)c1C/C=C(\C)CCC(=O)OCCN1CCOCC1)C(=O)OC2	TEAD-YAP inh 48
Cc1ccc(NCC(F)(F)C(F)F)cc1	none
COc1cc(NS(=O)(=O)c2ccc3c(c2)oc(=O)n3C)cc(OC)c1OC	TEAD-YAP inh 48
O=C(/C=C/c1ccc(O)c(O)c1)OC(Cc1ccc(O)c(O)c1)C(=O)O (configuration not stated)	MITF inh 88.5
COC(=O)c1ccc2c(c1)C(=O)/C(=C/c1ccc(O)cc1)O2	TEAD-YAP inh 52
CCOc1ccc(NC(=O)c2cc(S(=O)(=O)NCc3ccccc3Cl)ccc2F)cc1	TEAD-YAP inh 45
CC(Nc1cccc2ccccc12)C(=O)N/N=C/c1ccc(O)cc1 (configuration not stated)	TEAD-YAP inh 34
Clc1ccc(-c2nc(-c3ccccn3)no2)c(Cl)c1	TEAD-YAP inh 97.8
C=CCOc1ccccc1/C=N/n1nnnc1N	none
CC(=O)c1cccc(-c2nc(NCCCN3CCCC3=O)c3ncn(-c4ccccc4)c3n2)c1	TEAD-YAP inh 58
CC[C@H](C)[C@@H]1NC(=O)[C@H]2CN(C(=O)c3cc(Cl)cc(Cl)c3)CCN2C1=O	none
O=C(Nc1nccs1)c1cc2ccccc2o1	TEAD-YAP inh 58
Cc1cccn2c(=O)c3cc(C(=O)NC(C)c4ccccc4)c(=N)n(C4CCCC4)c3nc12 (configuration not stated)	none
COc1ccc([N+](=O)[O-])cc1NC(=O)C1CC(=O)N=C(N)S1 (configuration not stated)	none
Cc1nc(N2CCCC2)c2ccsc2n1	none
CCN(CC)C(=O)CN(c1ccc(OC)c(OC)c1)S(C)(=O)=O	none
COc1ccc(-n2c(SCC(=O)Nc3ccc([N+](=O)[O-])cc3Cl)nc3[nH]ncc3c2=O)cc1	TEAD-YAP inh 32
Cc1nc2nc(CNC(=O)OC(C)(C)C)nn2c(C)c1CCC(=O)NC1CCCCC1	none
O=C(c1ccc(N2CCC(NCc3ccc(Cl)s3)CC2)cc1)N1CCCC(CO)C1 (configuration not stated)	none
Fc1cc(-c2nc(Nc3ccc(-n4cnc(-c5ccccn5)n4)cc3)ncc2F)cc(N2CCOCC2)c1	TEAD-YAP inh 58
COc1ccc(C)cc1NC(=O)CCN1CCOCC1	none
N#CC1=C(N)OC2=C(C(=O)CC(c3ccccc3)C2)C1c1c(Cl)cccc1[N+](=O)[O-] (configuration not stated)	TEAD-YAP inh 41
OCCC1CCCCN1c1ccnc2c(-c3ccc(O)cc3)cnn12 (configuration not stated)	TEAD-YAP inh 92.8
CN1CCCC(C(=O)NCc2nnc3n2CCN(Cc2cccc(OCCO)c2)CC3)C1 (configuration not stated)	none
COc1ccc(CCNC(=O)c2cccc(Nc3ccc(-n4ccnc4)cc3)n2)cc1	TEAD-YAP inh 49
Cc1cccc(C)c1OCC(=O)N/N=C/c1cn(C)c2ccccc12	TEAD-YAP inh 50.9
CS(=O)(=O)C1=NN2C(=N)/C(=C\c3ccc(SCc4ccco4)o3)C(=O)N=C2S1	MITF inh 79
NC(=O)CSc1n[nH]c(CN2c3ccccc3Sc3ccccc32)n1	none
CCCNc1nc2c(C)cccn2c(=O)c1/C=C1\SC(=S)N(C(C)CC)C1=O (configuration not stated)	none
CCCN(CCC)C(=O)C(CC)Sc1nc2n[nH]c(C)c2c(=N)n1-c1cccc(OC)c1 (configuration not stated)	TEAD-YAP inh 50
CCCC12CN3CC(CCC)(CN(C1)C3c1ccccc1O)C2=O (configuration not stated)	none
O=C(Cc1ccc(Cl)cc1)Nc1ccc(-c2nc3ccccc3o2)cc1	none
Nc1ccnc(NCc2ccccc2)c1	TEAD-YAP inh 32
Cc1ccc2nc(-c3cccc(N)c3)oc2c1	TEAD-YAP inh 46
Cc1ncc(-c2ccncc2)c(C2CCCN(C(=O)Cn3ccnc3C)C2)n1 (configuration not stated)	none
COc1cc(/C=N/NC(=O)COc2ccc(C)cc2C)ccc1O	FBW7 activator 1.9
COc1cccc(/C=C2\Oc3cc(O)cc(C)c3C2=O)c1	TEAD-YAP inh 97.6

Screening data (PubChem)
